In PubChem BioAssay:
Calls of active or inactive are those of the source.

Legend:
[1] = system: Plasmodium falciparum Sir2 (PF13_0152, Sir2A); experiment: Plasmodium falciparum Sir2A binding compounds – biochemical, small-molecule microarray, 635 nm fluorescence, primary screen (AID 1098); settings: fluorescence 635 nm, higher = more signal;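 note: score merges spot fluorescence intensity with its signal-to-noise ratio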
[2] = probe aDKK1 binding to arrayed compounds – biochemical, biotinylated probe, 635/667 nm fluorescence, primary screen (AID 1099); settings: small-molecule microarray, higher = more signal;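 note: score merges 667nm spot fluorescence with signal to noise across triplicate slides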
[3] = probe aCHRDL2 binding to arrayed compounds – biochemical, biotinylated probe, 635/667 nm fluorescence, primary screen (AID 1100); settings: small-molecule microarray, higher = more signal
[4] = change in splice reporter luminescence, either direction, cell-based, HEK293, spliceosome inhibition project, primary screen (AID 1101); settings: HEK293 splicing luciferase reporter, 24 h, higher = more signal, called active from +8 up or from −8 down;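 note: HEK293 cells carrying a splicing-competent luciferase reporter gene; test concentration not given here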
[5] = molecular target: Fibroblast growth factor 10 (Homo sapiens) (UniProt O15520); experiment: compounds binding fibroblast growth factor 10 – biochemical, small-molecule microarray, 635 nm fluorescence, primary screen (AID 1102); settings: FGF10 binding, fluorescence 635 nm, higher = more signal
Fibroblast growth factor 10 (Homo sapiens), sequence (O15520 whole entry, looked up): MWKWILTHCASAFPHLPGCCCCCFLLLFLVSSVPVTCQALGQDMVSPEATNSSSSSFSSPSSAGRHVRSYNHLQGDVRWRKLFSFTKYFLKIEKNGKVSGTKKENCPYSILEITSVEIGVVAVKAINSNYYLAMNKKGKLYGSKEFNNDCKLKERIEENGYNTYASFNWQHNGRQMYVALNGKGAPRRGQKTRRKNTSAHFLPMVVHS

[6] = system: glycogen synthase kinase-3 (GSK3A per assay name; protocol says GSK3B); experiment: compounds binding glycogen synthase kinase-3 – biochemical, small-molecule microarray, 635 nm fluorescence, GSK3A, primary screen (AID 1103); settings: fluorescence 635 nm, higher = more signal; note: the record names both GSK3A and GSK3B
[7] = molecular target: Epidermal growth factor receptor (Homo sapiens) (UniProt P00533); experiment: compounds binding epidermal growth factor receptor – biochemical, small-molecule microarray, 635 nm fluorescence, primary screen (AID 1104); settings: EGFR binding, higher = more signal;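 note: score merges 667 nm emission intensity with spot signal to noise over triplicate slides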
Epidermal growth factor receptor (Homo sapiens), sequence (P00533 whole entry, looked up): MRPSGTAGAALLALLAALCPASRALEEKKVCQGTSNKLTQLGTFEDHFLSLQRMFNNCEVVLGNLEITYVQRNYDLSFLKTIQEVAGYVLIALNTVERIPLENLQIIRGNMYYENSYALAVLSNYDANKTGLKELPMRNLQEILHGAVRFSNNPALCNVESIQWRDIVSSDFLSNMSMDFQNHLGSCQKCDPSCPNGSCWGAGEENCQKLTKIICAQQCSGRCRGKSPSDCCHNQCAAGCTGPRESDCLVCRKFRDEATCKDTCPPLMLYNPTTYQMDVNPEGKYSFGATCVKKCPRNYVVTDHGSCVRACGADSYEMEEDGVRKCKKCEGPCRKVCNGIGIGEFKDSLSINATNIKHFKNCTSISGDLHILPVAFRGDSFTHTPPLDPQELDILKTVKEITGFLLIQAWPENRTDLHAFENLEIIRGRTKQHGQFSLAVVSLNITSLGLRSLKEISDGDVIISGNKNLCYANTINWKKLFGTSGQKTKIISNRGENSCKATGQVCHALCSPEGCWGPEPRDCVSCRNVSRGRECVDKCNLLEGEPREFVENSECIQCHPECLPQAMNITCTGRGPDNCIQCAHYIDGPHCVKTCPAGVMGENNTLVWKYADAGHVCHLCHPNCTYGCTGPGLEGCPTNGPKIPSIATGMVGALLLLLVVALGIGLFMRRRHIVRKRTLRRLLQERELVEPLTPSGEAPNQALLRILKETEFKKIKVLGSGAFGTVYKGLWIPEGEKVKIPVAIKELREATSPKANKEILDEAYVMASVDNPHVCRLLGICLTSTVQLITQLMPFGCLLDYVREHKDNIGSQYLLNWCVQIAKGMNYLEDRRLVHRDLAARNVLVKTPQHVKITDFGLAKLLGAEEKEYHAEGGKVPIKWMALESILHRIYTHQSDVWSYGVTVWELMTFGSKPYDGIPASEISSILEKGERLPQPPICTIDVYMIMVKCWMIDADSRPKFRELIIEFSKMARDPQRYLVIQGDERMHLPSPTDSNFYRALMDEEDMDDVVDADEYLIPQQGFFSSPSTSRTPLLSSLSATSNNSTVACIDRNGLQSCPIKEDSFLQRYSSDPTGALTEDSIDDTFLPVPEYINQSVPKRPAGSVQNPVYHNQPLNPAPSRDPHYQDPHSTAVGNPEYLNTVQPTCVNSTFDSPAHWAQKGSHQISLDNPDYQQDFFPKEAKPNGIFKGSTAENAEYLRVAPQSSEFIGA

[8] = molecular target: Follistatin-related protein 3 (Homo sapiens) (UniProt O95633); experiment: compounds binding follistatin-related protein 3 – biochemical, small-molecule microarray, 635 nm fluorescence, primary screen (AID 1105); settings: FSTL3 binding, higher = more signal;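 note: score merges emission near 667 nm and signal to noise per printed spot across three slides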
Follistatin-related protein 3 (Homo sapiens), sequence (O95633 whole entry, looked up): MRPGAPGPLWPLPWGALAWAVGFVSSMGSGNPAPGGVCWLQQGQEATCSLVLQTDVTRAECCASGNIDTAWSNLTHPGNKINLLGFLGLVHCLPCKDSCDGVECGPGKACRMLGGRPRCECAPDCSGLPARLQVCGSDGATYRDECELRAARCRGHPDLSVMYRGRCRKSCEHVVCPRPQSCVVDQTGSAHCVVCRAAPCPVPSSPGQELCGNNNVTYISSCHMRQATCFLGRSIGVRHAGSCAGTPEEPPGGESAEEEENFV

[9] = molecular target: Dickkopf-related protein 1 (Homo sapiens) (UniProt O94907); experiment: small molecules binding DKK1 protein – biochemical, small-molecule microarray, 635 nm fluorescence scan, primary screen (AID 1106); settings: higher = more signal;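 note: score merges emission near 667 nm with signal to noise over three replicate slides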
Dickkopf-related protein 1 (Homo sapiens), sequence (O94907 whole entry, looked up): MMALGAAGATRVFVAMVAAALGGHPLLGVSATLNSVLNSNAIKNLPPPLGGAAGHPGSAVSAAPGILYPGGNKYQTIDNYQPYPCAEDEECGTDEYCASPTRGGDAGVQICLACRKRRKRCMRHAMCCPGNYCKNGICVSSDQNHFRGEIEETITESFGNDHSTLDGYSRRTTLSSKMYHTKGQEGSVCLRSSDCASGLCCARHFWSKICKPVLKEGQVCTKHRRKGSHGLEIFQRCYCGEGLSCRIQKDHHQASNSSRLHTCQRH

[10] = system: Inhibin beta A chain (activin A); experiment: small molecules binding activin A – biochemical, small-molecule microarray, 635 nm fluorescence scan, primary screen (AID 1107); settings: INHBA, higher = more signal;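 note: mouse activin A protein probed at 4.33 µg/mL on printed slides; score merges bound-protein fluorescence near 667 nm with spot signal-to-noise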
[11] = system: Human papillomavirus type 1a protein E7 (residues 44-93); experiment: small molecules binding HPV E7 44-93 – biochemical, small-molecule microarray, residues 44-93, 635 nm fluorescence, primary screen (AID 1108); settings: fluorescence 635 nm, higher = more signal;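 note: E7 fragment applied at 1 µg/mL in TBST for 1 h at 4 C; score combines spot fluorescence with its signal to noise ratio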
[12] = hepatitis C replication reporter changes, two-sided – Huh7 cells, luciferase reporter, HCV replication inhibitor project, primary screen (AID 1109); settings: Huh7 HCV replicon luciferase reporter, 48 h; higher = more signal;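 note: huh7 hepatoma cells harbouring a luciferase neomycin HCV replicon reporter; luciferase luminescence as measure of HCV replicon replication; test concentration not given here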
[13] = molecular target: Left-right determination factor 2 (Homo sapiens) (UniProt O00292); experiment: small molecules binding LEFTY2 protein – biochemical, small-molecule microarray, 635 nm fluorescence scan, primary screen (AID 1110); settings: higher = more signal
Left-right determination factor 2 (Homo sapiens), sequence (O00292 whole entry, looked up): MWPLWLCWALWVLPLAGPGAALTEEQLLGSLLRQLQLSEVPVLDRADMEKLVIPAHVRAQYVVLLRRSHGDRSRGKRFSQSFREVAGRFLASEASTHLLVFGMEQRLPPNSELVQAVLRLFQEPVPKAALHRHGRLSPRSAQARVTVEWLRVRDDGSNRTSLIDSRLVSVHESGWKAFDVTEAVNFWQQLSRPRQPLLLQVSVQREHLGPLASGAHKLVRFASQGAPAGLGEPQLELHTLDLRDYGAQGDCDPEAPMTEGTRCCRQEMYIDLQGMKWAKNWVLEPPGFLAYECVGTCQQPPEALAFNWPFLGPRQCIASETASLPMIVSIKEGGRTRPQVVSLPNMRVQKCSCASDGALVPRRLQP

[14] = molecular target: Calmodulin-1 (Homo sapiens) (UniProt P0DP23); experiment: small molecules binding calmodulin-1 with EGTA – biochemical, small-molecule microarray, Cy5-labelled CALM1, profiling panel (AID 1111); settings: Cy5-CALM1 binding fluorescence, higher = more signal;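 note: labelled calmodulin applied in Tris saline Tween buffer holding calcium plus EGTA and DTT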
[15] = molecular target: Calmodulin-1 (Homo sapiens) (UniProt P0DP23); experiment: small molecules binding Ca-loaded calmodulin-1 – biochemical, small-molecule microarray, Cy5-labelled CALM1, plus calcium, artefact control for SMM control-protein annotation, profiling panel (AID 1112); settings: Cy5-CALM1 binding fluorescence, higher = more signal;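 note: score merges spot fluorescence with signal to noise from triplicate slides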
[16] = probe aWnt5a binding to arrayed compounds – biochemical, biotinylated probe, 635/667 nm fluorescence, primary screen (AID 1113); settings: small-molecule microarray, higher = more signal;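 note: score merges 667 nm fluorescence intensity with signal-to-noise per printed feature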
[17] = probe aShh binding to arrayed compounds – biochemical, biotinylated probe, 635/667 nm fluorescence, primary screen (AID 1114); settings: small-molecule microarray, higher = more signal;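 note: probe is biotin-labelled aShh protein from a stem cell growth factor screen; measures binding of labelled protein to compounds printed on the slide; score merges feature fluorescence at 667 nm with signal-to-noise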
[18] = probe aNog binding to arrayed compounds – biochemical, biotinylated probe, 635/667 nm fluorescence, primary screen (AID 1115); settings: small-molecule microarray, higher = more signal;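 note: probe is biotinylated aNog protein used at 0.15 µg/mL for 1 h at 4 C; z-score combines 667 nm fluorescence of each spot with its signal to noise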
[19] = molecular target: Torsin-1A-interacting protein 1 (Homo sapiens) (UniProt Q5JTV8); experiment: compound microarray binding of lysate hLAP1 – cell lysate, small-molecule microarray, COS7 lysate, 635/667 nm fluorescence, primary screen (AID 1116); settings: 635 nm fluorescence, higher = more signal
Torsin-1A-interacting protein 1 (Homo sapiens), sequence (Q5JTV8 whole entry, looked up): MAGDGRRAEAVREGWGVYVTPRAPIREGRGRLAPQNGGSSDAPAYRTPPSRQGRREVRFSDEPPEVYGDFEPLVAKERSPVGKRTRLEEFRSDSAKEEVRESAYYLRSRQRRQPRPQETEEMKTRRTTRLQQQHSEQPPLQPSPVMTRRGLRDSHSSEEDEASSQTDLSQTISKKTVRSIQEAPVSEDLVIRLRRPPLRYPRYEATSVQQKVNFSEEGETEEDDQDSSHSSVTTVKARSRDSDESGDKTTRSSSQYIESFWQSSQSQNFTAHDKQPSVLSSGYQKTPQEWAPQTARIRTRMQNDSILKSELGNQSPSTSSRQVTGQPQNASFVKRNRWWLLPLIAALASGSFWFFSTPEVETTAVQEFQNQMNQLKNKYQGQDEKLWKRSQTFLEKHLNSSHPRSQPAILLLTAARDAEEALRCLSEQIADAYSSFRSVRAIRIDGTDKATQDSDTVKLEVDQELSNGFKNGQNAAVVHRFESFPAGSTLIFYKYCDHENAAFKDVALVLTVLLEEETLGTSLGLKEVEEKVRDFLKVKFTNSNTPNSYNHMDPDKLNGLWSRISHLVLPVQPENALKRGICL

[20] = molecular target: Alpha-bungarotoxin (Bungarus multicinctus) (UniProt P60615); experiment: compounds binding labelled alpha-BTX control protein – biochemical, small-molecule microarray, Alexa647 label, 635/667 nm fluorescence, artefact control for SMM control protein annotation, profiling panel (AID 1117); settings: alpha-BTX-A647 binding fluorescence, higher = more signal
Alpha-bungarotoxin (Bungarus multicinctus), sequence (P60615 whole entry, looked up): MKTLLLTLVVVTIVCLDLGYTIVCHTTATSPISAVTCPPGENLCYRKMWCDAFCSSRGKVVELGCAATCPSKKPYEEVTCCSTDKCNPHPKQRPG

| Compound | composite z-score [1] | composite z-score [2] | composite z-score [3] | z-score [4] | composite z-score [5] | composite z-score [6] | composite z-score [7] | composite z-score [8] | composite z-score [9] | composite z-score [10] | composite z-score [11] | z-score [12] | composite z-score [13] | composite z-score [14] | composite z-score [15] | composite z-score [16] | composite z-score [17] | composite z-score [18] | composite z-score [19] | composite z-score [20] |
| --- | --- | --- | --- | --- | --- | --- | --- | --- | --- | --- | --- | --- | --- | --- | --- | --- | --- | --- | --- | --- |
| O=C1O[C@@H](c2ccccc2)[C@@H](c2ccccc2)N2[C@@H](c3ccc(O)cc3)[C@]3(C(=O)Nc4ccc(C#CCCO)cc43)[C@@H](C(=O)Nc3nc4ccccc4s3)[C@H]12 | 0.94 | 0.0179 | 0.376 | 0.344 (inactive) | 1.17 | 1.13 | 0.214 | 0.545 | -0.17 | 0.0507 | 1.23 | -0.0469 | 0.173 | 0.289 | -0.331 | -0.0405 | 0.108 | 0.128 | 1.2 | 1.66 |
| COCCCNC(=O)[C@]1(Cc2ccccc2N=[N+]=[N-])N=C(c2ccc(OCCCO)cc2)O[C@@H]1c1ccccc1N=[N+]=[N-] | 0.707 | 0.609 | 0.942 | 1.93 (inactive) | 0.955 | 0.353 | -0.287 | 0.219 | -0.589 | 0.738 | 1.43 | -3.31 | -0.282 | 1.72 | 0.785 | 0.14 | 0.0556 | -0.312 | -0.0819 | 0.955 |
| CCOc1cc(C(O)C2C=CC3C(=O)N(C)C(=O)C3N2N2CCCCC2)ccc1O (stereo not given) | 1.56 | 0.637 | 0.101 | 0.377 (inactive) | 0.264 | -0.37 | 0.287 | 0.276 | 0.164 | 0.898 | 0.0912 | 0.403 | 0.298 | -0.0003 | -0.393 | 0.0173 | 0.199 | 0.243 | -0.283 | 0.676 |
| CC=CC(O)C1C=CC2C(=O)N(c3ccccc3)C(=O)C2N1Nc1ccc([N+](=O)[O-])cc1 (stereo not given) | 0.563 | -0.0639 | 0.0737 | 0.43 (inactive) | 0.455 | 0.464 | 0.496 | 0.501 | 0.113 | 0.896 | 1.21 | 0.0112 | 0.382 | -0.107 | -0.654 | -0.0685 | 0.0469 | -0.124 | 0.643 | 0.529 |
| COC(=O)[C@@]1(Cc2ccc(OC)cc2)[C@H]2c3cc(C(=O)N(C)C)n(Cc4ccccc4)c3C[C@H]2CN1C(=O)c1ccccc1 | 0.656 | 0.268 | -0.332 | -2.28 (inactive) | 0.0697 | 0.0849 | -0.342 | -0.0447 | -0.128 | 0.825 | 1.34 | -1.66 | -0.367 | 1.63 | 1.03 | -0.0681 | -0.12 | -0.759 | -0.681 | 0.187 |
| COC(=O)[C@H](Cc1ccccc1)N1CC(/C=C/C2CC2)=C[C@@H]1[C@@H](O)Cc1ccccc1 | 1.01 | 0.0175 | -0.276 | 3.96 (inactive) | 1.47 | 0.837 | 0.688 | 1.4 | 1.2 | 0.142 | 1.31 | -1.33 | 1.04 | 0.48 | -0.513 | 0.0079 | -0.0035 | 0.131 | 0.0412 | 0.737 |
| Cc1ccc(S[C@]2(C(=O)NCC(C)C)CC(=O)N(Cc3ccccc3Cl)[C@@H]2c2ccc(CO)cc2I)cc1 | 1.22 | 0.117 | 0.791 | -0.611 (inactive) | -0.85 | -0.408 | -0.409 | -0.615 | -0.557 | 0.67 | 0.409 | -1.55 | -1.16 | -0.363 | -0.0595 | 0.31 | -0.221 | 0.515 | 0.359 | 1.48 |
| CC=CC(O)C1C=CC2C(=O)N(C)C(=O)C2N1Nc1ccc([N+](=O)[O-])cc1[N+](=O)[O-] (stereo not given) | 1.1 | 0.121 | 0.636 | 0.607 (inactive) | -0.49 | -1.06 | -0.898 | -0.79 | -0.232 | 1.11 | -0.0226 | -0.121 | -0.324 | -0.086 | -0.541 | -0.148 | 0.166 | 0.0471 | -0.345 | -0.297 |
| COCCOC(=O)N1C(=O)[C@@]2(c3cc(C#CC4=CCCCC4)ccc31)[C@H](c1ccccc1OCCO)N1[C@H](c3ccccc3)[C@H](c3ccccc3)OC(=O)[C@H]1[C@@H]2C(=O)N1CCc2cc(OC)c(OC)cc2C1 | 0.162 | -0.636 | -0.834 | -0.222 (inactive) | 0.848 | 1.18 | 0.733 | 1.4 | 0.356 | -0.244 | 1.33 | -1.81 | 0.336 | -0.141 | -0.383 | -0.121 | -0.176 | -0.008 | 0.336 | 0.761 |
| COc1ccc([Si](C)(C)[C@H]2[C@H](CCn3cc([C@H](O)c4ccccc4)nn3)O[C@@]3(C(=O)N(Cc4ccc(N5CCC5=O)cc4)c4ccccc43)[C@@H]2C)cc1 | 0.995 | -0.185 | -0.403 | 0.0121 (inactive) | 0.865 | 0.365 | 0.631 | 0.855 | 0.527 | 0.862 | 0.73 | -0.917 | 0.656 | -0.468 | -0.217 | -0.16 | -0.138 | -0.103 | 0.273 | 0.54 |
| CCCCN1CC=CC23O[C@@H]4C=CCOC(=O)[C@@H]4[C@H]2C(=O)N(CCCO)[C@@H]3C1=O (stereo not given in full) | 1.24 | -0.159 | 0.48 | -1.32 (inactive) | -0.816 | -1.16 | -0.953 | -1.18 | -1.05 | 0.396 | 0.409 | -0.352 | -0.997 | -0.125 | 0.423 | -0.202 | -0.138 | -0.168 | -0.363 | -1.34 |
